Among all 310,000 compounds or so, about 14,000 (4.5%) showed an effect of 50% or more. The effect is printed as a negative number. This excerpt belongs to a sample that is enriched for strong results.
Molecular target: human ether-à-go-go-related gene (hERG) potassium channel (human, UniProt Q12809)
Test: primary screen, population patch clamp on CHO cells stably expressing hERG; higher = less effect of the substance
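Further: peak tail current of the secondary pulse compared with the same well before compound.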

human ether-à-go-go-related gene (hERG) potassium channel, sequence (Q12809 whole entry, looked up): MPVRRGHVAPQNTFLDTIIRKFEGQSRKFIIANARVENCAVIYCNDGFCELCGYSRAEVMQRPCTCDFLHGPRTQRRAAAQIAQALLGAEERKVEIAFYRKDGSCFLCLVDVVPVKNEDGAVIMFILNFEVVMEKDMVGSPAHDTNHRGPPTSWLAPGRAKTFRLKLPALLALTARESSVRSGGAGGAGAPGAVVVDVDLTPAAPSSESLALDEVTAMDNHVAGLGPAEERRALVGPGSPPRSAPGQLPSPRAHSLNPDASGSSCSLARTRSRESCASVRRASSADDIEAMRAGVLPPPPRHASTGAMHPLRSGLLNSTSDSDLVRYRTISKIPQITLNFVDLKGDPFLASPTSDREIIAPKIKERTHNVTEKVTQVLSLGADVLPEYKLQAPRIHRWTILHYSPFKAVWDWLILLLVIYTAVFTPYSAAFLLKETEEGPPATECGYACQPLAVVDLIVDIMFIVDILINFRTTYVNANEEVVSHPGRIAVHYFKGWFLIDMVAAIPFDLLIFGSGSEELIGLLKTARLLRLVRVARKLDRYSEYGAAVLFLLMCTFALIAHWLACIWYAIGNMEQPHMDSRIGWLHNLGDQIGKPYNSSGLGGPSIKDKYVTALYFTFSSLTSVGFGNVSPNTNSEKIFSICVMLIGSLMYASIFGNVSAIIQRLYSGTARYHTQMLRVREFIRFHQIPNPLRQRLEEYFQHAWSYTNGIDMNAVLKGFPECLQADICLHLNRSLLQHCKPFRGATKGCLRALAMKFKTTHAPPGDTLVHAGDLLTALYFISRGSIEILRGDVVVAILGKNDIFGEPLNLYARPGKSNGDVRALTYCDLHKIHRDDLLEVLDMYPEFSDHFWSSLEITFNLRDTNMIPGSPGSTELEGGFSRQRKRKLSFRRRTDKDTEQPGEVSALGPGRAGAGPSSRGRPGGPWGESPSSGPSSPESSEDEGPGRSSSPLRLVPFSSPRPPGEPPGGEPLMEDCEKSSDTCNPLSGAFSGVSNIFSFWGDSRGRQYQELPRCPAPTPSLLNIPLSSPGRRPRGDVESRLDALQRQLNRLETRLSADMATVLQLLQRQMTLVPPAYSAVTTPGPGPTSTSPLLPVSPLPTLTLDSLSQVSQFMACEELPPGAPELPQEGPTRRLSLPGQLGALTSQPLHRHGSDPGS

SMILES	hERG current change (%, negative = inhibition) at 10uM [%]
COCCCn1c(=N)c(C(N)=S)cc2c(=O)n3cccc(C)c3nc21	-84.3
Cc1ccc(NC(=S)N(Cc2cccs2)Cc2cc3cccc(C)c3[nH]c2=O)cc1	-9.88
O=C(Nc1ccc(Cl)c(C(F)(F)F)c1)NC1CC2CCCC(C1)N2Cc1ccccc1 (stereo not drawn)	-71
CN1/C(=C\C=Nc2ccccc2)C(C)(C)c2ccccc21	-72.1
CCOCCCN(C)C1CCN(C(=O)c2oc3ccccc3c2NC(=O)COc2ccc(F)cc2)CC1	-80.1
Cn1c(SCc2ccc(Br)cc2)nnc1-c1ccccn1	-19.4
O=C(CN1CCOCC1)Nc1c2c(nc3ccccc13)N(Cc1ccccc1)CC2.O=C(O)C(=O)O	-68.9
COc1ccc(C(=O)N/C(=C\c2ccccc2)C(=O)NCCCn2ccnc2)cc1	-55.8
COc1ccc(NC(=O)N2C3CCCC2CC(NC(=O)c2ccccc2)C3)cc1 (stereo not drawn)	-15.9
O=C(NCC(c1cccnc1)N1CCN(c2ccccc2)CC1)c1ccc2c(c1)OCO2 (stereo not drawn)	-26.5
CCOCCCNC(=O)C(C)NS(=O)(=O)c1ccc(C)cc1 (stereo not drawn)	4.29
FC(F)Oc1ccc(-n2cc(-c3ccccc3)[n+]3c2CCCCC3)cc1.[Br-]	-55.6
Cc1ccc(-c2cc(C(=O)Nc3ccccc3C)c3ccccc3n2)o1	9.38
CN(C1CCCCC1)S(=O)(=O)c1cccc(C(=O)OCC(=O)NC2CCCc3ccccc32)c1 (stereo not drawn)	-13.9
Cc1cc(C)n2nc(C(=O)OCC(=O)N3C(C)CCCC3C)nc2n1 (stereo not drawn)	21.5
COc1ccc(/C(O)=C2/C(=O)C(=O)N(CCCC(=O)O)C2c2ccc(OC)cc2)cc1 (stereo not drawn)	11.7
Cc1c(C)n2c(SCC(=O)N3CC(C)OC(C)C3)nnc2[nH]c1=O (stereo not drawn)	9.45
CC1CN(c2nc3ccccc3cc2-c2ccccc2)CC(C)O1 (stereo not drawn)	-1.86
COc1ccccc1NC(=O)C(C)N1C(=O)c2ccccc2C1=O (stereo not drawn)	5.76
CC(Cc1ccccc1Sc1ccc(O)cc1)N(C)C.CCO.Cl (stereo not drawn)	-69.5
Nc1nc(NCCCN2CCOCC2)nc(Nc2ccc(F)cc2)c1[N+](=O)[O-]	-58.6
COC(=O)c1ccc(NC(=O)COc2cccc(-n3cnnn3)c2)cc1	6.77
COc1ccc(-n2c(SCC(=O)O)nc3sc4c(c3c2=O)CCC4)cc1	18.9
O=C(Nc1ccccc1)c1ccc2c(c1)OCCCO2	-10.7

SMILES	hERG current change (%, negative = inhibition) at 10uM [%]
O=C(NCC1CCC(C(=O)O)CC1)OCc1ccccc1 (stereo not drawn)	3.13
Fc1ccc(-c2cc(C(F)(F)F)nc(N3CCCCC3)n2)cc1	19.5
Cc1cc(C)c2c(=O)[nH]c(SCC(=O)Nc3ccc(N(C)C)cc3)nc2n1	-2.77
Cl.O=C1CC[C@@]2(O)[C@H]3Cc4ccc(O)c5c4[C@@]2(CCN3CC2CC2)[C@H]1O5	0.91
Cc1ccc(-n2nnnc2-c2ccco2)cc1	-2.37
Cl.OC(CN1C2=NCCCN2c2ccccc21)c1ccc2c(c1)OCO2 (stereo not drawn)	-70.2
O=C(NN=C(c1ccccc1)c1ccccc1)C(CCl)C1CCCCC1 (stereo not drawn)	-2.74
COc1ccc(OC)c(CN2CCC(C(=O)N(C)CCc3ccc(OC)c(OC)c3)CC2)c1.O=C(O)C(=O)O	-11.5
COc1ccccc1N1CCN(C(=O)CSc2nc(N)cc(=O)[nH]2)CC1	6.2
CCc1cc(C(=O)c2ccc(OC)cc2)c(NC(=O)CN2CCN(C)CC2)s1	-71.3
COc1cc(OC)nc(NC(=O)CSc2nc3ccccc3[nH]2)n1	-1.61
CN1CCC(N(C)S(=O)(=O)c2ccc(NC(=O)COc3ccc(F)cc3)cc2)CC1	0.996
CCOC(=O)c1c(N)c2cc([N+](=O)[O-])cnc2n1C	17.3
CC(=O)Nc1ccc(NC(=O)/C=C/c2ccc3c(c2)OCO3)cc1	13
COc1cc(/C=C/C(=O)O)cc(S(=O)(=O)Nc2ccc3nc(C)sc3c2)c1OC	26.5
CCOCCCN(C)C1CCN(C(=O)c2oc3ccccc3c2NC(=O)c2ccc(F)cc2)CC1	-77.5
O=C(C1=C(O)C(=O)N(CCN2CCOCC2)C1c1ccccc1)c1cccs1 (stereo not drawn)	-2.27
Cc1cccc(OCC(=O)Nc2ccc3c(c2)nc(CN2CCCCC2)n3C)c1.Cl	-25.3
O=C(COC(=O)c1cccc(OC(F)F)c1)NC(=O)NC1CCCCC1	11.1
Cn1cnnc1SCc1cccc(Br)c1	0.347
CCOC(=O)c1sc2nc(SCC#N)n(CCCN3CCCC3=O)c(=O)c2c1C	-62.9
Cc1ccc(Nc2nc3ccccc3n3cnnc23)cc1C	15.5
COc1ccc(N(C)S(=O)(=O)c2cccc(C(=O)NC3CCCCC3C)c2)cc1 (stereo not drawn)	-6.33
O=C(c1cccnc1)c1ncc(C(F)(F)F)cc1Cl	-3.33

SMILES	hERG current change (%, negative = inhibition) at 10uM [%]
Nc1nc2ccccc2cc1S(=O)(=O)c1ccccc1	16
O=C(NNC(=S)Nc1ccc(Cl)cc1Cl)C1CC1	-24
CCOC(=O)C1CCN(C(=O)C2CCN(c3nn4c(=O)cc(C)nc4s3)CC2)CC1	3.2
COc1ccc(S(=O)(=O)Nc2nc3ccccc3nc2NCC2CCCO2)cc1 (stereo not drawn)	5.29
CCCOc1ccc(S(=O)(=O)N2CCCC2)cc1[N+](=O)[O-]	-30.1
CC(=O)O[C@H]1CC[C@H]2[C@@H]3CCc4cc(O)ccc4[C@H]3CC[C@]12C	-5.79
COc1ccc(C(C#N)c2ccc(Cl)nn2)cc1 (stereo not drawn)	-2.07
COc1ccc(NC(=O)C2CCCN(S(=O)(=O)c3ccc4c(c3)CCCN4C(C)=O)C2)cc1 (stereo not drawn)	9.31
CCn1nc(C)c(CN2CCC(n3nccc3NC(=O)Cc3ccccc3)CC2)c1C	6.57
O=C(NCC(c1cccs1)N1CCOCC1)c1cc([N+](=O)[O-])ccc1Cl (stereo not drawn)	-20.5
Cc1ccc(-n2nnnc2SCC(=O)c2c(N)n(CC(C)C)c(=O)n(C)c2=O)cc1	-69.1
COc1ccc(S(=O)(=O)NCCc2nnc3ccc(SCC(=O)Nc4nc(C)cs4)nn23)cc1	25.3
CCOC(=O)Nc1ccc(S(=O)(=O)Nc2cc(C)on2)cc1	6.84
CN1CCN(S(=O)(=O)c2ccc3c4c(cccc24)C(=O)N3)CC1	-0.59
O.O=C(OCC1OC2C(Oc3nc(=O)ccn32)C1O)c1ccccc1 (stereo not drawn)	-0.213
COc1ccc(N2C(=O)C3CCCN3C2c2ccccc2)cc1Cl (stereo not drawn)	7.28
O=Cc1c(NCc2ccccc2F)c2ccccc2[nH]c1=O	13.8
CCN(CC)S(=O)(=O)c1cccc(NC(=O)COC(=O)c2n[nH]c(=O)c3ccccc23)c1	-2.07
COc1cc(C)ccc1OCCCCNCc1ccccc1.O=C(O)C(=O)O	-0.752
Cc1ccc(Nc2nnc(SCC(=O)Nc3ncc(S(=O)(=O)c4ccc([N+](=O)[O-])cc4)s3)s2)cc1	-14.5
C[C@@H](C(=O)O)[C@@H]1C[C@@]1(C)[C@@H](NC(=O)OCc1ccccc1)c1ccccc1	16.8
Nn1c(SCc2cccc(Cl)c2)nnc1-c1ccncc1	-2.64
CCOC(=O)N1CCN(Cc2nc(N)nc(Nc3ccc(OC)cc3)n2)CC1	-62.4
Nc1ccccc1C(=O)NCCCN1CCOCC1	15.6

SMILES	hERG current change (%, negative = inhibition) at 10uM [%]
COc1cc(S(=O)(=O)NC2CCCC2)ccc1F	1.19
O=[N+]([O-])c1ccc(CSc2nnc(SCc3ccc(Cl)cc3)s2)cc1	16.8
O=[N+]([O-])c1ccc(OCC(O)CN2CCN(c3ccccc3F)CC2)cc1 (stereo not drawn)	-75.3
CCCC(=O)Nc1nnc(-c2ccco2)s1	2.55
Cl.Fc1ccc(Cn2nnnc2CN2CCc3ccccc3C2)cc1	-10.6
CCCOc1ccc(S(=O)(=O)N2CCOCC2)cc1[N+](=O)[O-]	-57.8
COc1cc2c(cc1OC)C(c1cccs1)N(C(=S)NC(C)C)CC2 (stereo not drawn)	-40
CN(c1ccc(OCC(=O)N2CCOCC2)cc1)S(=O)(=O)c1ccc(F)cc1	-9.15
Cc1cccc(-c2nc(S(=O)(=O)c3ccc(F)cc3)c(NCCCN3CCOCC3)o2)c1	-69.4
COCCNC(=O)CN1CCN(S(=O)(=O)c2ccc3c(c2)CCCC3)CC1	-7.28
c1cc(C2CCN(Cc3nc(-c4ccc5c(c4)OCO5)no3)CC2)ccn1	-19.7
COc1ccccc1N1CCN(C(=O)CCNC(=O)Cn2ccc3ccccc3c2=O)CC1	2.62
COc1ccc(-n2c(Cc3cccn3C)nnc2SCC(=O)Nc2ccccc2F)cc1	-53.7
COc1ccc(N2CCN(S(=O)(=O)c3cc4c5c(c3)C(C)C(=O)N5CCC4)CC2)cc1 (stereo not drawn)	3.36
CNC(=O)C(=O)NCCN1CCN(S(=O)(=O)c2ccc3ccccc3c2)CC1	29.3
COc1ccc(Cc2nnc(NC(=O)Nc3ccc(C)cc3)s2)cc1OC	10.2
Cn1ncc(Cl)c(Oc2ccc(C(C)(C)C)cc2)c1=O	-26
Cc1ccc(-c2nc3ccccc3o2)cc1NC(=O)Cc1cccs1	18.7
Cc1ccccc1NC(=O)c1cccc(Cn2cc(Br)c([N+](=O)[O-])n2)c1	-3.63
CC1CCN(C(=O)c2ccc(CSc3nc4ccncc4n3Cc3ccc(F)cc3)cc2)CC1	-46
COc1ccc(/C=N/NC(=O)c2ccc(F)cc2)cc1CN1CCc2cc(OC)c(OC)cc2C1C (stereo not drawn)	-88.3
